Screening data (PubChem)
HP1b chromo inh: inhibitors of HP1-beta chromodomain binding to methylated histone tails. P83916. AlphaScreen HP1-beta / biotin-H3K9me3 peptide binding. 0.56% of 390,000 active. Potency, µM (titrated, usually from 114 µM), without a hit: top-dose activity change, negative = inhibition, usual class: inhibitors; note: nearly all actives have a fitted effect of over 70% in size
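HP1-beta protein (50 nM final) preincubated 30 min at room temperature with biotinylated H3(1-18)K9me3 peptide (50 nM) in PBS pH 7.4, 0.01% Tween-20, then compound added for 30 min. AlphaScreen streptavidin donor/nickel chelate acceptor beads (10 ug/mL final), 30 min dark, luminescence read.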
Sfp inh: Sfp phosphopantetheinyl transferase inhibition; Q9F4F7; 3.5% of 310,000 active; Potency, µM, for inactives: largest response in the series, negative = inhibition, actives largely listed as inhibitors; AID 1490; Biochemical Sfp PPTase activity, qHTS;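 note: the enzyme is Sfp with the accession as filed and its product quenches rhodamine fluorescence; 0% = enzyme reaction without inhibitor and -100% = no enzyme wells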
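After 15 min at room temperature with compound, 15 nM Sfp received 5 uM rhodamine-CoA plus 12.5 uM BHQ-2-ybbR (50 mM Hepes pH 7.6, 10 mM MgCl2). Rate came from the fluorescence difference over 30 min, ex 525/em 598 nm.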
L3MBTL1 inh: L3MBTL1 (human) inhibition; Q9Y468; 0.66% of 230,000 active; AlphaScreen L3MBTL1–H3K9me1 peptide binding; Potency, µM (top dose mostly 57.1 µM), for the others: at the top dose activity, negative = inhibition, usual class: inhibitors; AID 485360; note: % is set by controls: 0 for no effect and ±100 for the full control effect; nearly all actives have a fitted effect of over 60% in size
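Read-out is AlphaScreen signal from streptavidin donor and nickel chelate acceptor beads (10 ug/mL final each) bridging L3MBTL1 (50 nM) and biotinylated K9-monomethylated H3(1-15) peptide (75 nM), after 30 min compound exposure at room temperature.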
BAZ2B block: BAZ2B (human) inhibition; AID 504333; AlphaScreen BAZ2B-H3K14Ac peptide displacement; Q9UIF8; Potency, µM (highest dose often 114 µM), for inactives: at the top dose activity change, negative = inhibition, most hits filed as inhibitors; 4.4% of 360,000 active; note: % is set by controls: 0 for no effect and ±100 for the full control effect; nearly all actives have a fitted effect of over 60% in size
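Multi-concentration screen (max 110 uM) measuring displacement of acetylated histone H3 peptide from BAZ2B by AlphaScreen, using 50 nM protein, 50 nM peptide and 10 ug/mL streptavidin donor plus Ni-chelate acceptor beads.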
JMJD2A Tudor inh: blocks the human JMJD2A Tudor domain. O75164. AlphaScreen JMJD2A-Tudor / H3K4me3 peptide binding. Potency, µM (top dose mostly 114 µM), for inactives: top-dose activity change, negative = inhibition, most hits filed as inhibitors. 4.4% of 390,000 active. AID 504339; note: % is set by controls: 0 for no effect and ±100 for the full control effect; nearly all actives have a fitted effect of over 50% in size
G9a block: G9a (human) methyltransferase inhibition | 8.8% of 350,000 active | Q96KQ7 | Potency, µM (highest dose often 102 µM), inactives show at the top dose activity, negative = inhibition, actives largely listed as inhibitors | G9a H3K9 monomethylation, AlphaScreen, 2 h; note: % is set by controls: 0 for no effect and ±100 for the full control effect; nearly all actives have a fitted effect of over 75% in size
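Readings reflect AlphaScreen signal from monomethyl-H3K9 antibody detection. HMT at 20 nM; substrate b-H3K9 500 nM; cofactor SAM 20 uM; 2 h RT reaction; compounds tested as titrations in qHTS with 15 min preincubation.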
Numbers without * were called inactive; ? = inconclusive; nt = no result given; [ ] = another dose, or the depositor's remark. Only some compounds are listed: those with a hit (about 12% of all), similar ones and a draw of the others. Calls come from the whole dose curve; as a rule, active = well fitted curve in the direction sought with a large enough effect; inconclusive = small, poorly fitted or top-dose-only effect, or another doubt; inactive = no such curve, though single readings can be large; an effect the other way counts as inactive or inconclusive. Potency is the fitted concentration of half-maximal effect.

SMILES	HP1b chromo inh	Sfp inh	L3MBTL1 inh	BAZ2B block	JMJD2A Tudor inh	G9a block
NC(=O)NS(=O)(=O)c1ccc(N)cc1	nt	11%	nt	nt	nt	-25%[12.7 µM]
Cc1ccc(Cc2c(C)[nH]c(=S)[nH]c2=O)cc1	45%	13%	nt	7%	?	45µM*
Cc1ccc(OCC(=O)N(C)CC(=O)Nc2ccc(N3CCOCC3)cc2)cc1	10%	nt	0%	-8%	-12%	4%[0.501 µM]
COc1ccc2[nH]c(=O)c(CN(Cc3nnnn3Cc3ccc(F)cc3)CC3CCCO3)cc2c1 (stereo unspecified)	35%	15%	6%	-13%	-17%	?
O=C(Nc1c(-c2ccc(F)cc2)nc2ccccn12)c1ccccc1F	52%	nt	nt	2%	3%	2%[59 µM]
O=C(COC(=O)c1cccc(NS(=O)(=O)/C=C/c2ccccc2)c1)Nc1ccccc1OC(F)F	-3%	13%	-1%	1%	-12%	16%[59 µM]
Clc1nnc2c3ccccc3ccn12	16%	nt	nt	nt	?	nt
CCOC(=O)c1ccc(NC(=O)CNC(=O)C23CC4CC(CC(C4)C2)C3)cc1	13%	15%	2%	-3%	-6%	-3%[59 µM]
O=C(Nc1ccc2c(c1)OCCO2)c1coc2ccccc2c1=O	62%	-13%	10%	9%	28µM*	8%[59 µM]
Cc1ccc(-n2c(=O)c3c4c(sc3n3c(=S)[nH]nc23)CCC4)cc1	36%	-2%	0%	-18%	25µM*	2.8µM*
COc1ccc(S(=O)(=O)Nc2ncccn2)cc1	30%	15%	nt	-14%	-5%	12%
O=C(c1ccccc1F)N1CCN(Cc2ccc3c(c2)OCO3)CC1	40µM*	-15%	-2%[2.29 µM]	45µM*	0.89µM*	-5%[0.501 µM]
COc1ccc(CC(=O)NC2CC(=O)N(c3ccc(C)c(C)c3)C2)cc1OC (stereo unspecified)	20%	nt	nt	-5%	-4%	10%[59 µM]
COc1ccc(-c2csc(NC3CCCCC3)n2)c(OC)c1	?	-27%	nt	-35%	?	45µM*
COc1ccc(-c2csc(NC(=O)C3=COCCO3)n2)cc1OC	7%	nt	-6%	?	-23%	56µM*
Cc1c(C(=O)NCCc2ccc(Cl)cc2)sc2nc3n(c(=O)c12)CCCC3	53%	nt	nt	40µM*	-33%	?
COc1ccc(C2CC3(CC(C)(C)NC(SC)=N3)Oc3cc(O)cc(C)c32)cc1 (stereo unspecified)	19%	-7%	16%	36%	79µM*	?
CCOc1ccccc1NC(=O)C(NS(=O)(=O)c1ccc2c(c1)CCC(=O)N2)c1ccccc1 (stereo unspecified)	14%	nt	nt	-23%	-18%	-20%[59 µM]
C1COCCNCCOCCOCCOCCN1	9%	5%	5%	8%	-16%	18%
Cc1ccccc1Nc1nc(C#N)nc(NC2CCCC2)n1	nt	nt	nt	nt	3%	nt
Nc1nnc(N)c2ccccc12	6%	5%	-1%	-2%	-19%	-4%
O=C1C(F)=CC(COC(c2ccccc2)(c2ccccc2)c2ccccc2)OC1n1cc(F)c(=O)[nH]c1=O (stereo unspecified)	-13%	nt	nt	nt	50µM*	nt
O=[N+]([O-])c1ccc(C[n+]2cccc3ccccc32)cc1	22%	-3%	-5%	-18%	2%	14µM*
COc1ccccc1C1CC(c2cccc(NS(C)(=O)=O)c2)=NN1S(=O)(=O)c1ccccc1 (stereo unspecified)	11%	9%	nt	?	-35%	?
CCn1c2ccccc2c2nnc(NN)nc21	1%	-12%	-5%	?	50µM*	?
SMILES	HP1b chromo inh	Sfp inh	L3MBTL1 inh	BAZ2B block	JMJD2A Tudor inh	G9a block
COc1cccc(C(=O)NC(=S)Nc2cccnc2)c1	-6%	-27%	11%	-4%	?	?
Cc1cccc(NC(=O)CSCC(=O)N(CCC(C)C)c2c(N)n(Cc3ccccc3)c(=O)[nH]c2=O)c1	17%	nt	6%	-15%	-5%	40µM*
Cc1c2c(nc3ccccc13)OCC2	8%	-24%	2%	24%	-17%	79µM*
C=CCNC(=O)c1ccc(-c2ccc([N+](=O)[O-])cc2)o1	18%	25µM*	1%	1%	-21%	?
COC(=O)c1nc(NC(=O)c2ccccc2Br)n[nH]1	34%	6%	20%	-11%	-4%	?
CCOC(=O)N1CCN(C(=S)NC(=O)c2ccc(Br)cc2)CC1	13%	8%	-6%	-18%	-21%	50µM*
COCCCN1C(=O)C(O)=C(C(C)=O)C1c1cccc(F)c1 (stereo unspecified)	11%	-14%	?	?	?	50µM*
COc1ccc(N2C(=O)/C(=C/c3cccnc3)NC2=S)cc1	34%	-4%	-2%	5%	-12%	?
CCNc1sc(C(=O)c2cccs2)c(N)c1C#N	3%	45µM*	4%[11.4 µM]	-4%	-34%	-41%[12.7 µM]
O=C(O)c1c(NC(=O)N2CCOCC2)sc2c1CCCC2	2%	3%	nt	-19%	-10%	-27%
NC(=O)CC(NC(=O)Cc1ccc(Br)cc1)c1ccc(NCc2ccc(F)c(F)c2)c([N+](=O)[O-])c1 (stereo unspecified)	20%	?	nt	-8%	-11%	-26%[12.7 µM]
O=C(CNC(=O)C1CCCCC1)OCCOc1ccccc1	35%[57 µM]	nt	nt	nt	-10%[57.1 µM]	nt
O=C(NCc1cccc(Cl)c1)c1ccc(NC(=O)N2CC3CCCN3c3ccccc32)cc1 (stereo unspecified)	-12%	nt	nt	?	?	10µM*
CCOc1cccc(-c2nnc3sc(-c4ccc(C)cc4)nn23)c1	nt	-6%	0%	24%	nt	14%
C=CCN1CC(C(=O)N(CCCN(C)C)C(=O)NCC)CC2c3cccc4[nH]cc(c34)CC21 (stereo unspecified)	nt	13%	nt	nt	nt	9%[12.7 µM]
O=C(O)[C@H](Cc1ccccc1)NC(=O)N1CCOCC1	20%	9%	8%	-6%	0%	50µM*
Cc1ccc(F)c(CNC(=O)C2CCC(=O)N(Cc3ccccn3)C2)c1F (stereo unspecified)	21%	13%	nt	1%	-34%	-1%
Cc1ccc(C(C(=O)Nc2ccc3c(c2)OCO3)N(C)C(=O)Cc2c[nH]c3ccccc23)cc1 (stereo unspecified)	-15%	7%	-3%	?	?	40µM*
COc1c(/C=N/NC(=O)c2ccncc2)c(CCN(C)C(C)=O)cc2c1OCO2	3%	14%	-2%	-13%	3%	50µM*
O=C(O)c1ccccc1C(=O)N1CCN(Cc2ccc3c(c2)OCO3)CC1	18%	11%	nt	-2%	-10%	4%
